The supplement of paper PMC7411640
Counter-ions that a name gives are not always drawn.

Each compound was assayed on MDA-MB-468 (assay: phospho-S6 immunofluorescence (DAPI-normalised), per-plate z-score; higher = higher phospho-S6 signal (less pathway suppression)). Conditions: co-treatment: vehicle; 24 h.
Description: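 GPCR-targeted compound library (MedChemExpress HY-L006) tested on MDA-MB-468 PTEN-null TNBC cells in 384-well plates at 0.1, 1 or 10 uM, combined with vehicle, GDC0941 450 nM or lapatinib 1 uM, for 24 h. Phospho-S6 (S240/244) immunofluorescence normalised to DAPI and expressed as a per-plate z-score; values are the mean of biological triplicates.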
CN1CCN(c2cc(-c3ccccc3)nc(N)n2)CC1 (compound 10 µM) was tested, and the “phospho-S6 immunofluorescence (z-score)” value was 1.14. With CN1CCCC(n2nc(Cc3ccc(Cl)cc3)c3ccccc3c2=O)CC1 (centres undefined) [Azelastine (hydrochloride)] (compound 10 µM) the “phospho-S6 immunofluorescence (z-score)” value was 0.16. In the case of CCN(CC)CC#CCOC(=O)C(O)(c1ccccc1)C1CCCCC1 (centres undefined) [Oxybutynin (chloride)] (compound 10 µM), the “phospho-S6 immunofluorescence (z-score)” value is reported as 0.53. CCCCCNC(=N)N/N=C/c1c[nH]c2ccc(OC)cc12 [Tegaserod (maleate)] (compound 10 µM) was tested, and the “phospho-S6 immunofluorescence (z-score)” value was -10.3. For Clc1ccc2c(c1)N=C(N1CCNCC1)c1ccccc1N2 [N-Desmethylclozapine] (compound 10 µM), the “phospho-S6 immunofluorescence (z-score)” value was -0.88. With c1ccc2c(CC3=NCCN3)cccc2c1 [Naphazoline (hydrochloride)] (compound 10 µM) the “phospho-S6 immunofluorescence (z-score)” value was 0.05. For CC(=O)Nc1cccc2c1c(Sc1ccc(Cl)cc1)c(C)n2CC(=O)O (compound 10 µM), the “phospho-S6 immunofluorescence (z-score)” value was -0.17. With CC(C)(C)NCC(O)COc1cccc2c1CCC(=O)N2 (centres undefined) [Carteolol (hydrochloride)] (compound 10 µM) the “phospho-S6 immunofluorescence (z-score)” value was -0.38. CN1CCC(=C2c3ccccc3CCn3c(C=O)cnc32)CC1 [Alcaftadine] (compound 10 µM) was tested, and the “phospho-S6 immunofluorescence (z-score)” value was -0.66. CCc1ccc(OCc2ccccc2C(=O)Nc2ccc3nc(C)cc(N)c3c2)cc1 (compound 10 µM) was tested, and the “phospho-S6 immunofluorescence (z-score)” value was -10.4. In the case of CCCC(=O)Nc1ccc(OCC(O)CNC(C)C)c(C(C)=O)c1 (centres undefined) [Acebutolol (hydrochloride)] (compound 10 µM), the “phospho-S6 immunofluorescence (z-score)” value is reported as -0.08. With COc1cccc(CCc2ccccc2OCC(CN(C)C)OC(=O)CCC(=O)O)c1 (centres undefined) [Sarpogrelate (hydrochloride)] (compound 10 µM) the “phospho-S6 immunofluorescence (z-score)” value was -0.15. With C[C@@](N)(C(=O)O)c1ccc(C(=O)O)cc1 (compound 10 µM) the “phospho-S6 immunofluorescence (z-score)” value was 0.17. In the case of N=C(N)N/N=C/c1c(Cl)cccc1Cl [Guanabenz (Acetate)] (compound 10 µM), the “phospho-S6 immunofluorescence (z-score)” value is reported as -0.2. With Cc1nc(C#Cc2cccnc2)cs1 [MTEP (hydrochloride)] (compound 10 µM) the “phospho-S6 immunofluorescence (z-score)” value was -0.75. For CN1[C@@H]2CC[C@H]1C[C@@H](OC(c1ccccc1)c1ccccc1)C2 [Benztropine (mesylate)] (compound 10 µM), the “phospho-S6 immunofluorescence (z-score)” value was 0.29. For CN(C)CC/C=C1/c2ccccc2Sc2ccc(Cl)cc21 [Chlorprothixene] (compound 10 µM), the “phospho-S6 immunofluorescence (z-score)” value was 0.41. For COc1nc(C)cnc1NS(=O)(=O)c1cccnc1-c1ccc(-c2nnco2)cc1 [Zibotentan] (compound 10 µM), the “phospho-S6 immunofluorescence (z-score)” value was -2.06. With OCCN1CCN(CCCN2c3ccccc3Sc3ccc(Cl)cc32)CC1 [Perphenazine] (compound 10 µM) the “phospho-S6 immunofluorescence (z-score)” value was 0.82. For Cc1ccc(F)cc1C(=O)Nc1ccc(C(=O)N2Cc3cccn3Cc3ccccc32)c(Cl)c1 [Lixivaptan] (compound 10 µM), the “phospho-S6 immunofluorescence (z-score)” value was 0.62. In the case of Cn1c(=O)c2c(ncn2CC(=O)O)n(C)c1=O [Acefylline] (compound 10 µM), the “phospho-S6 immunofluorescence (z-score)” value is reported as -0.98. With CC(=O)OCC(=O)NCCCOc1cccc(CN2CCCCC2)c1 [Roxatidine (Acetate Hydrochloride)] (compound 10 µM) the “phospho-S6 immunofluorescence (z-score)” value was 0.91. With CC(C)C[C@H](NC(=O)[C@H](CC(C)C)NC(=O)[C@H](Cc1ccccc1)NC(=O)[C@@H](N)CO)C(=O)N[C@@H](CCCN=C(N)N)C(=O)N[C@@H](CC(N)=O)C(=O)O (compound 10 µM) the “phospho-S6 immunofluorescence (z-score)” value was 0.03. With CC(C)(O)c1ccccc1CC[C@@H](SCC1(CC(=O)O)CC1)c1cccc(/C=C/c2ccc3ccc(Cl)cc3n2)c1 [Montelukast (sodium)] (compound 10 µM) the “phospho-S6 immunofluorescence (z-score)” value was 1.39. With C[C@@H]1C[C@H]2[C@@H]3CCC4=CC(=O)C=C[C@]4(C)[C@@]3(Cl)[C@@H](O)C[C@]2(C)[C@@]1(OC(=O)c1ccco1)C(=O)CCl [Mometasone furoate] (compound 10 µM) the “phospho-S6 immunofluorescence (z-score)” value was -1.92. CCCSc1nc(N[C@@H]2C[C@H]2c2ccc(F)c(F)c2)c2nnn([C@@H]3C[C@H](OCCO)[C@@H](O)[C@H]3O)c2n1 [Ticagrelor] (compound 10 µM) was tested, and the “phospho-S6 immunofluorescence (z-score)” value was 1.13. CC(C)c1noc(N2CCC(COc3ccc(-c4ccc(S(C)(=O)=O)cc4)nc3)CC2)n1 (compound 10 µM) was tested, and the “phospho-S6 immunofluorescence (z-score)” value was -6.22. O=S(=O)(c1ccccc1)c1cnc2c(N3CCNCC3)cccc2c1 (compound 10 µM) was tested, and the “phospho-S6 immunofluorescence (z-score)” value was 0.76. In the case of OCCOCCN1CCN(C(c2ccccc2)c2ccccc2)CC1 [Decloxizine (dihydrochloride)] (compound 10 µM), the “phospho-S6 immunofluorescence (z-score)” value is reported as -0.19.
